Measured values published in PubChem BioAssay AID697 (Columbia University Molecular Screening Center, 2007).
Screen size: about 96,000 compounds; about 100 (0.1%) were called active.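 Rule for the calls: active = activation at 2 µM above a set limit, the mean plus 5 SD (cut at about 37% in these data); inactive = the rest.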 The full list was thinned out, with actives kept by preference.

Target: Tyrosine-protein phosphatase non-receptor type 22 (Homo sapiens) (UniProt Q9Y2R2)
Assay: LYP phosphatase activators, primary screen, biochemical, DiFMUP fluorescence, 2 µM (AID 697)
Conditions: recombinant LYP, at 2 µM, stronger effect = higher value, 0 = plate median, 100 = signal doubled

Sequence of Tyrosine-protein phosphatase non-receptor type 22 (Homo sapiens) (Q9Y2R2 whole entry, looked up): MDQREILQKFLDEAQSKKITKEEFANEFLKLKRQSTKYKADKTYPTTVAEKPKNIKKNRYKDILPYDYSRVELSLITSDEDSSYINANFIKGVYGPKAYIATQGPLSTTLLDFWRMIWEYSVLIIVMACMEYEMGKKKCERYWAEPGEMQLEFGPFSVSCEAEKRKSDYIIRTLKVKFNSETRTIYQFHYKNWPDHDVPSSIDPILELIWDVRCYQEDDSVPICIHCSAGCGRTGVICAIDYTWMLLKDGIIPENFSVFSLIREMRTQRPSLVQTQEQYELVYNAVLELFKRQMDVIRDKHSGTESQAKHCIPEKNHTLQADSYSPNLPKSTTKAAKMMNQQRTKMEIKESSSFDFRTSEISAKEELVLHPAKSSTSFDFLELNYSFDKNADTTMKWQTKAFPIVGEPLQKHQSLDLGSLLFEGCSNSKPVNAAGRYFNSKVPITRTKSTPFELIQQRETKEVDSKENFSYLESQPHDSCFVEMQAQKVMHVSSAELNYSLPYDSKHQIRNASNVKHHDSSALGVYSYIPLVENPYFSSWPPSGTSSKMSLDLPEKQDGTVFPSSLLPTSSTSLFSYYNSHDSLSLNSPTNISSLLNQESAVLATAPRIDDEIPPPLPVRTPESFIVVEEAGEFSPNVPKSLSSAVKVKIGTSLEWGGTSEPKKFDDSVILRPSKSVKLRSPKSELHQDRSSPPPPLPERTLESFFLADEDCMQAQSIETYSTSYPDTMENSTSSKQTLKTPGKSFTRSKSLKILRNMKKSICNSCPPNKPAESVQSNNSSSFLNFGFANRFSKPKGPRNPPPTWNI

activation, inactive:
CCSc1nnc(-c2cc3c(s2)-c2ccccc2CC3)o1 -3.7%
CCOc1c2ccc(C(=O)NCc3ccc(OC(F)(F)F)cc3)cc2nn1C 10%
CCN(CC)CCNc1ccc(Cl)cc1[N+](=O)[O-] 14%
CC(C)C(=O)Nc1cccc(NC(=S)NC(=O)C(c2ccccc2)c2ccccc2)c1 -14%
CCOC(=O)N1CCN(Cc2nc(N)nc(Nc3ccc(C)cc3)n2)CC1 7.7%
CC(=O)c1cc2c(cc1NC(=O)CN1CCCCCC1)OCO2 -5.9%
CCc1ccc(C(=O)CSc2nnc(C)c(=O)[nH]2)cc1 -2.7%
COc1cc(/C=C(\C#N)c2nc3c(s2)CC(C)CC3)ccc1O (configuration not stated) -3.9%
COCCCNC(=O)C1CC(=O)N(CCc2ccccc2)C1 (configuration not stated) 3.1%
N#C/C(=C/c1ccc(Cl)cc1)NC(=O)c1ccccc1 -6.7%
CN(C)c1ccc(/C=C2\NC(=S)N(Cc3ccccc3)C2=O)cc1 -19.7%
NC(=O)C1(N2CCCCC2)CCN(C2CC(=O)N(Cc3ccc(N4CCCC4=O)cc3)C2=O)CC1 (configuration not stated) -5.5%
CCOc1ccc(NC(=O)C2CC(=O)N=C(N)S2)cc1 (configuration not stated) -0.7%
CCCc1nc2oc3c(OCC)ncnc3c2c2c1COC(C)(C)C2 -1.3%
C/C(=N\NC(=O)c1ccc(C)cc1)C1C(=O)c2ccccc2C1=O -6.7%
CN(C)c1ccc(NC(=S)N(CCc2ccccc2)C2CC(=O)N(c3c(Cl)cccc3Cl)C2=O)cc1 (configuration not stated) -8.5%
O=C(Oc1ccccc1C(=S)N1CCCCC1)c1cc([N+](=O)[O-])cc([N+](=O)[O-])c1 -4.4%
CCN(CC)CCNC(=O)CCCCCn1c(=O)[nH]c2cc(C(=O)OC)ccc2c1=O 6.8%
O=S(=O)(c1cccc2nonc12)N1CCN(c2cccc(Cl)c2)CC1 8.3%
CN(C)C(CNC(=O)CCCOc1ccccc1)c1ccco1 (configuration not stated) -1%
COC(=O)C1=C(C(=O)OC)C2(OC1c1ccc(Br)cc1)C(=O)c1ccccc1C2=O (configuration not stated) -2.6%
O=C1CC(C(F)(F)C(F)(F)C(F)(F)C(F)(F)F)=Nc2ccccc2N1 1.9%
COc1ccc(NC(=O)CC2COc3ccccc3O2)c(OC)c1 (configuration not stated) 0.8%
CC(C)c1cc(C(=O)O)n[nH]1 1.7%
CC1(C)Cc2cccc(OCC(N)=O)c2O1 -3.7%
O=C(Nc1ccc2nc3n(c(=O)c2c1)CCCCC3)c1ccccc1Cl -2.7%
CCCCNS(=O)(=O)c1ccc(S(=O)(=O)n2cnc3ccccc32)cc1 -10.5%
